Measured values taken from the supplement of paper PMC3545927.
Some of the results follow. The true hit rate is not given.

Biological target: furin, P09958
Experiment: furin cleavage Z-score vs untreated control; higher = more cleavage, active = 3.5 or more, inactive = 1 or less, 8 variable residues between constant flanks
Summary of the method: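 Abundance of DNA freed from bead-bound 8-mer peptide–cDNA fusions by purified furin was measured as sequencing read counts after PCR adapter tagging. Cutting ran 7.5, 15 or 30 min in 0.01 ml of 50 mM HEPES pH 7.5 with CaCl2 and NaCl at 1:10 enzyme:substrate. The cleavage Z-score expresses these log counts against furin-free reactions after lowess adjustment and median absolute deviation scaling.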

Chain of furin, P09958 (P09958 whole entry): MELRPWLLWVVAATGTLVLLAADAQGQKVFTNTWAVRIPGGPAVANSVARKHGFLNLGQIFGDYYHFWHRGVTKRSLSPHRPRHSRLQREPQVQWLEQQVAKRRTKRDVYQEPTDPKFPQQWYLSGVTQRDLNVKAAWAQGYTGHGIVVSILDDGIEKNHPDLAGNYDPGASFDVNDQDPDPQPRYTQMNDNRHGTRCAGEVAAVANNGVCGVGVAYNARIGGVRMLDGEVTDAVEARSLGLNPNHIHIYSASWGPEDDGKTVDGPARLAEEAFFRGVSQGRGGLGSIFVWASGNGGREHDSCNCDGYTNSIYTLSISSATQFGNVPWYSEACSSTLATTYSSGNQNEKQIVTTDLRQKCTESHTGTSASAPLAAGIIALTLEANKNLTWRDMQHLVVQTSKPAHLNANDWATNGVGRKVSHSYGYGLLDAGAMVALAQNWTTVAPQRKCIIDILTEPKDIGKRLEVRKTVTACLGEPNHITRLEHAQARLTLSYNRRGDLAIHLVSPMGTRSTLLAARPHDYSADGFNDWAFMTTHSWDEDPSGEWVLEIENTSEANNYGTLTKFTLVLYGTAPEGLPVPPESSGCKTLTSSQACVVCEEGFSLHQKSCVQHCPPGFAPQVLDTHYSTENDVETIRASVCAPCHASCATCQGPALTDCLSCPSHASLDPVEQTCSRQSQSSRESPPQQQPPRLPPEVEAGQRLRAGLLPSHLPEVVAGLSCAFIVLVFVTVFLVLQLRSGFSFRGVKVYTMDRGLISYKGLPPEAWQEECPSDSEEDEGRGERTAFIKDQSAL

Sequence: CASHITAEAAAGNASASA [HC1250]
- furin cleavage Z-score (7.5 min): -0.151 (inactive)
- furin cleavage Z-score (15 min): -1.71 (inactive)
- furin cleavage Z-score (30 min): -1.91 (inactive)

Sequence: CADNVTPIDTAGNASASA [HC1435]
- furin cleavage Z-score (7.5 min): -0.0484 (inactive)
- furin cleavage Z-score (15 min): -0.00567 (inactive)
- furin cleavage Z-score (30 min): -0.908 (inactive)

Sequence: CAIASWAIKWAGNASASA [HC515]
- furin cleavage Z-score (7.5 min): -0.183 (inactive)
- furin cleavage Z-score (15 min): 0.294 (inactive)
- furin cleavage Z-score (30 min): -1.7 (inactive)

Sequence: CALIHLHQNIAGNASASA [HC505]
- furin cleavage Z-score (7.5 min): 0.141 (inactive)
- furin cleavage Z-score (15 min): -1.53 (inactive)
- furin cleavage Z-score (30 min): 0.884 (inactive)

Sequence: CAVHCCSMSYAGNASASA [HC2015]
- furin cleavage Z-score (7.5 min): 0.313 (inactive)
- furin cleavage Z-score (15 min): -1.84 (inactive)
- furin cleavage Z-score (30 min): 0.688 (inactive)

Sequence: CAPQLPGIPFAGNASASA [HC1161]
- furin cleavage Z-score (7.5 min): -0.711 (inactive)
- furin cleavage Z-score (15 min): -1.22 (inactive)
- furin cleavage Z-score (30 min): 0.14 (inactive)

Sequence: CATNPCSGSWAGNASASA [HC1861]
- furin cleavage Z-score (7.5 min): -0.962 (inactive)
- furin cleavage Z-score (15 min): -0.755 (inactive)
- furin cleavage Z-score (30 min): -0.828 (inactive)

Sequence: CAEEVTSTWVAGNASASA [HC2172]
- furin cleavage Z-score (7.5 min): -0.33 (inactive)
- furin cleavage Z-score (15 min): 0.0818 (inactive)
- furin cleavage Z-score (30 min): 0.598 (inactive)

Sequence: CAKTLRTKRNAGNASASA [FS-1352]
- furin cleavage Z-score (7.5 min): 9.31 (active)
- furin cleavage Z-score (15 min): 8.38 (active)
- furin cleavage Z-score (30 min): 6.89 (active)

Sequence: CAKKMRNKRNAGNASASA [FS-42]
- furin cleavage Z-score (7.5 min): 10.5 (active)
- furin cleavage Z-score (15 min): 10.9 (active)
- furin cleavage Z-score (30 min): 9.3 (active)

Sequence: CASTPCSAWLAGNASASA [HC2548]
- furin cleavage Z-score (7.5 min): -0.0997 (inactive)
- furin cleavage Z-score (15 min): -0.849 (inactive)
- furin cleavage Z-score (30 min): -0.533 (inactive)

Sequence: CADREVPCHRAGNASASA [HC2431]
- furin cleavage Z-score (7.5 min): 0.898 (inactive)
- furin cleavage Z-score (15 min): 1.78
- furin cleavage Z-score (30 min): 1.29

Sequence: CATTPCSGSWAGNASASA [HC54]
- furin cleavage Z-score (7.5 min): -0.34 (inactive)
- furin cleavage Z-score (15 min): -3.09 (inactive)
- furin cleavage Z-score (30 min): -0.396 (inactive)

Sequence: CAPPCVIGGAAGNASASA [HC444]
- furin cleavage Z-score (7.5 min): -0.324 (inactive)
- furin cleavage Z-score (15 min): -0.267 (inactive)
- furin cleavage Z-score (30 min): 0.0653 (inactive)

Sequence: CARRRRYEGHAGNASASA [FS-2235]
- furin cleavage Z-score (7.5 min): 0.411 (inactive)
- furin cleavage Z-score (15 min): 0.839 (inactive)
- furin cleavage Z-score (30 min): -0.246 (inactive)

Sequence: CARRRRYALSAGNASASA [FS-2801]
- furin cleavage Z-score (7.5 min): 5.16 (active)
- furin cleavage Z-score (15 min): 9.42 (active)
- furin cleavage Z-score (30 min): 8.62 (active)

Sequence: CARRRRLYWGAGNASASA [FS-1787]
- furin cleavage Z-score (7.5 min): -0.939 (inactive)
- furin cleavage Z-score (15 min): 0.513 (inactive)
- furin cleavage Z-score (30 min): -1.89 (inactive)

Sequence: CARRRRYAVAAGNASASA [FS-3232]
- furin cleavage Z-score (7.5 min): 4.58 (active)
- furin cleavage Z-score (15 min): 6.75 (active)
- furin cleavage Z-score (30 min): 6.05 (active)

Sequence: CARRRRLRTAAGNASASA [FS-1786]
- furin cleavage Z-score (7.5 min): 2.03
- furin cleavage Z-score (15 min): 3.9 (active)
- furin cleavage Z-score (30 min): 4.2 (active)

Sequence: CARRRRYKKKAGNASASA [FS-2182]
- furin cleavage Z-score (7.5 min): -0.133 (inactive)
- furin cleavage Z-score (15 min): -0.187 (inactive)
- furin cleavage Z-score (30 min): -0.000733 (inactive)

Sequence: CALIARDQLEAGNASASA [HC1587]
- furin cleavage Z-score (7.5 min): 1.19
- furin cleavage Z-score (15 min): -0.286 (inactive)
- furin cleavage Z-score (30 min): 0.308 (inactive)

Sequence: CAGRDAVILLAGNASASA [HC595]
- furin cleavage Z-score (7.5 min): -0.947 (inactive)
- furin cleavage Z-score (15 min): -0.587 (inactive)
- furin cleavage Z-score (30 min): -0.719 (inactive)

Sequence: CAGHSRSRRAAGNASASA [FS-241]
- furin cleavage Z-score (7.5 min): 9.52 (active)
- furin cleavage Z-score (15 min): 9.9 (active)
- furin cleavage Z-score (30 min): 7.81 (active)

Sequence: CACRARGMRAAGNASASA [FS-15]
- furin cleavage Z-score (7.5 min): -0.759 (inactive)
- furin cleavage Z-score (15 min): -0.9 (inactive)
- furin cleavage Z-score (30 min): -0.752 (inactive)

Sequence: CAGRSRRPRLAGNASASA [FS-594]
- furin cleavage Z-score (7.5 min): 5.82 (active)
- furin cleavage Z-score (15 min): 7.31 (active)
- furin cleavage Z-score (30 min): 7.21 (active)

Sequence: CAGTQRLTRAAGNASASA [FS-438]
- furin cleavage Z-score (7.5 min): 5.42 (active)
- furin cleavage Z-score (15 min): 7.11 (active)
- furin cleavage Z-score (30 min): 7.04 (active)

Sequence: CAGRQRKPRPAGNASASA [FS-658]
- furin cleavage Z-score (7.5 min): -0.103 (inactive)
- furin cleavage Z-score (15 min): -1.02 (inactive)
- furin cleavage Z-score (30 min): -0.398 (inactive)

Sequence: CAGRSRASRGAGNASASA [FS-1591]
- furin cleavage Z-score (7.5 min): 0.169 (inactive)
- furin cleavage Z-score (15 min): 0.355 (inactive)
- furin cleavage Z-score (30 min): 0.871 (inactive)

Sequence: CAGRSRSRRAAGNASASA [FS-1205]
- furin cleavage Z-score (7.5 min): 11.2 (active)
- furin cleavage Z-score (15 min): 9.2 (active)
- furin cleavage Z-score (30 min): 6.8 (active)

Sequence: CAMERCSQHLAGNASASA [HC1713]
- furin cleavage Z-score (7.5 min): 1.58
- furin cleavage Z-score (15 min): 0.689 (inactive)
- furin cleavage Z-score (30 min): 1.89

Sequence: CAIPSRRPRFAGNASASA [FS-255]
- furin cleavage Z-score (7.5 min): 5.86 (active)
- furin cleavage Z-score (15 min): 8 (active)
- furin cleavage Z-score (30 min): 9.09 (active)

Sequence: CARLSRFPRFAGNASASA [FS-490]
- furin cleavage Z-score (7.5 min): 8.21 (active)
- furin cleavage Z-score (15 min): 11.2 (active)
- furin cleavage Z-score (30 min): 11.1 (active)

Sequence: CARLSRPDSGAGNASASA [FS-1749]
- furin cleavage Z-score (7.5 min): -0.794 (inactive)
- furin cleavage Z-score (15 min): -0.615 (inactive)
- furin cleavage Z-score (30 min): -0.815 (inactive)

Sequence: CAMLSRFGRFAGNASASA [FS-692]
- furin cleavage Z-score (7.5 min): -0.109 (inactive)
- furin cleavage Z-score (15 min): 0.852 (inactive)
- furin cleavage Z-score (30 min): 3.08

Sequence: CALRHHNLVYAGNASASA [HC1386]
- furin cleavage Z-score (7.5 min): 1.49
- furin cleavage Z-score (15 min): 0.243 (inactive)
- furin cleavage Z-score (30 min): 1.05

Sequence: CACINGVCWTAGNASASA [HC697]
- furin cleavage Z-score (7.5 min): -0.68 (inactive)
- furin cleavage Z-score (15 min): -1.02 (inactive)
- furin cleavage Z-score (30 min): -2.54 (inactive)

Sequence: CALNCNDSLNAGNASASA [HC374]
- furin cleavage Z-score (7.5 min): -1.18 (inactive)
- furin cleavage Z-score (15 min): -0.292 (inactive)
- furin cleavage Z-score (30 min): -1.02 (inactive)

Sequence: CADAESYSSMAGNASASA [HC1351]
- furin cleavage Z-score (7.5 min): 1.28
- furin cleavage Z-score (15 min): 0.832 (inactive)
- furin cleavage Z-score (30 min): -0.308 (inactive)

Sequence: CAVLGRKKRTAGNASASA [FS-1102]
- furin cleavage Z-score (7.5 min): 8.65 (active)
- furin cleavage Z-score (15 min): 9.15 (active)
- furin cleavage Z-score (30 min): 8.6 (active)

Sequence: CAVLHRNKRTAGNASASA [FS-1661]
- furin cleavage Z-score (7.5 min): 9.47 (active)
- furin cleavage Z-score (15 min): 9.94 (active)
- furin cleavage Z-score (30 min): 9.22 (active)

Sequence: CAVLEVVTSTAGNASASA [HC2270]
- furin cleavage Z-score (7.5 min): 0.137 (inactive)
- furin cleavage Z-score (15 min): -0.489 (inactive)
- furin cleavage Z-score (30 min): -0.471 (inactive)

Sequence: CATPGDPKRTAGNASASA [FS-510]
- furin cleavage Z-score (7.5 min): -0.0828 (inactive)
- furin cleavage Z-score (15 min): 0.23 (inactive)
- furin cleavage Z-score (30 min): -0.487 (inactive)

Sequence: CASPGRHKRTAGNASASA [FS-380]
- furin cleavage Z-score (7.5 min): 8.84 (active)
- furin cleavage Z-score (15 min): 8.17 (active)
- furin cleavage Z-score (30 min): 6.66 (active)

Sequence: CAVLRRDVITAGNASASA [FS-2855]
- furin cleavage Z-score (7.5 min): 0.181 (inactive)
- furin cleavage Z-score (15 min): -1.21 (inactive)
- furin cleavage Z-score (30 min): 0.595 (inactive)

Sequence: CASPGRSARPAGNASASA [FS-93]
- furin cleavage Z-score (7.5 min): -1.18 (inactive)
- furin cleavage Z-score (15 min): -1.19 (inactive)
- furin cleavage Z-score (30 min): -1.31 (inactive)

Sequence: CAISLRFKRTAGNASASA [FS-172]
- furin cleavage Z-score (7.5 min): 7.22 (active)
- furin cleavage Z-score (15 min): 6.1 (active)
- furin cleavage Z-score (30 min): 6.83 (active)
